Among the test systems are SR leukemia; RPMI-8226 leukemia; OVCAR-8 ovarian; OVCAR-5 ovarian; OVCAR-4 ovarian; SK-OV-3 ovarian; IGROV1 ovarian; OVCAR-3 ovarian; HS 578T breast; NCI/ADR-RES ovarian; T-47D breast; BT-549 breast; MDA-MB-435 melanoma; SW-620 colon; MCF7 breast; HCT-116 colon; HCC-2998 colon; KM12 colon.
Common to all, as to experiment: NCI-60 one-dose screen, 48 h (100 = growth as untreated, 0 = no growth, -100 = all killed)
What all share (settings): 10 µM unless noted

Our source for the growth values is PubChem BioAssay (NCI).

About 83,000 compounds went through this panel and 20% of them were active in at least one assay; those are over-represented in the sample as a whole.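 Plates (96-well) were seeded with cells, treated with compound at one concentration, and incubated for 48 hours before percent growth was determined.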 A number with no mark means an inactive call. The source made the active and inactive calls. The calls were made as follows: active = growth percent below 10; inactive = the rest.

Take `Nc1ccc(Cl)cn1`: the growth with SR leukemia was 113%; with RPMI-8226 leukemia, 101%; in the test with OVCAR-8 ovarian it was 101%; in the test with OVCAR-5 ovarian, 101%; with OVCAR-4 ovarian, 97.4%; in the test on SK-OV-3 ovarian it was 93.6%. Moreover, the growth in the test on IGROV1 ovarian was 104%; in the test on OVCAR-3 ovarian, 106%; in the test on HS 578T breast, 99.7%; in the test on NCI/ADR-RES ovarian, 98.7%; with T-47D breast it was 86.7%; with BT-549 breast, 104%. Besides, the growth is 106% with MDA-MB-435 melanoma; 102% in the test on SW-620 colon; 94.7% with MCF7 breast; 95.4% with HCT-116 colon; 113% in the test with HCC-2998 colon; 100% in the test with KM12 colon.

With `CCN1CCN(C(=O)[C@@]2(C)CC[C@]3(C)CC[C@]4(C)C(=CC(=O)[C@@H]5[C@@]6(C)CC[C@H](OCCC#N)C(C)(C)[C@@H]6CC[C@]54C)[C@@H]3C2)CC1`, the growth in the test on SR leukemia is 4.19% (active); in the test with RPMI-8226 leukemia, 63.2%; with OVCAR-8 ovarian, 90.5%; in the test on OVCAR-5 ovarian it was 92.3%; with OVCAR-4 ovarian, 94.7%; with SK-OV-3 ovarian it was 99.2%. Also, the growth with IGROV1 ovarian is 95.5%; in the test with OVCAR-3 ovarian it was 100%; in the test with HS 578T breast, 83.3%; in the test on NCI/ADR-RES ovarian, 93.3%; in the test on T-47D breast, 66%; in the test on BT-549 breast, 79%. The growth was 81.5% in the test on MDA-MB-435 melanoma; 97.9% with SW-620 colon; 78.2% in the test on MCF7 breast; 80.6% in the test with HCT-116 colon; 101% in the test on HCC-2998 colon; 98.5% in the test on KM12 colon.

Regarding `Cc1ccnc2c(OCc3ccccc3)cccc12`, the growth in the test on SR leukemia is 101%; with RPMI-8226 leukemia it was 99.2%; with OVCAR-8 ovarian, 115%; in the test on OVCAR-5 ovarian it was 93.1%; with OVCAR-4 ovarian it was 72.2%; with SK-OV-3 ovarian, 112%. The growth with IGROV1 ovarian was 87.5%; with OVCAR-3 ovarian, 92.8%; in the test with HS 578T breast, 92.2%; in the test with NCI/ADR-RES ovarian it was 86.1%; with T-47D breast it was 72.8%; in the test on BT-549 breast it was 101%. The growth is 90.2% in the test on MDA-MB-435 melanoma; 92% in the test with SW-620 colon; 38.3% in the test with MCF7 breast; 92.4% with HCT-116 colon; 86.6% in the test on HCC-2998 colon; 82.8% in the test on KM12 colon.

In the case of `N#CCCCCCn1c2ccccc2c2c3[nH]c(=O)[nH]c(=O)c3c3c4ccccc4n(CCCCCC#N)c3c21`, the growth in the test with SR leukemia was 20.3%; in the test on RPMI-8226 leukemia, 53.4%; in the test on OVCAR-8 ovarian, 27.4%; in the test on OVCAR-5 ovarian, 92.4%; with OVCAR-4 ovarian, 58.7%; in the test on SK-OV-3 ovarian it was 72.7%. Further, the growth with IGROV1 ovarian was 22.4%; in the test with OVCAR-3 ovarian, 49.2%; in the test with HS 578T breast, 51.6%; in the test with NCI/ADR-RES ovarian, 89.4%; in the test on T-47D breast it was 22.9%; with BT-549 breast, 32%. For the same compound, the growth was 36.8% in the test on MDA-MB-435 melanoma; 61.4% in the test with SW-620 colon; 45.3% with MCF7 breast; 28.2% with HCT-116 colon; 53.8% with HCC-2998 colon; 23.8% with KM12 colon.

Regarding `C=C(C)[C@@H]1CC[C@]2(C=NCCCNCCCCNCCCN)CC[C@]3(C)[C@H](CC[C@@H]4[C@@]5(C)CCCNC(C)(C)[C@@H]5CC[C@]43C)[C@@H]12`, the growth in the test with SR leukemia was 21.7%; in the test on RPMI-8226 leukemia, 107%; in the test on OVCAR-8 ovarian it was 83.8%; in the test on OVCAR-5 ovarian, 112%; with OVCAR-4 ovarian, 102%; with SK-OV-3 ovarian it was 95.8%. In addition, the growth in the test with IGROV1 ovarian is 112%; in the test with OVCAR-3 ovarian, 106%; in the test on HS 578T breast, 104%; with NCI/ADR-RES ovarian, 91.8%; with T-47D breast, 90.8%; with BT-549 breast it was 98.2%. For the same compound, the growth in the test on MDA-MB-435 melanoma is 94.8%; with SW-620 colon, 88.4%; in the test on MCF7 breast it was 89.4%; with HCT-116 colon it was 77.7%; with HCC-2998 colon, 100%; in the test on KM12 colon, 98.2%.

Take `CC1(C)C(=O)CC[C@]2(C)[C@H]3C(=O)C=C4[C@@H]5C[C@@](C)(C(=O)NCCNCCN)CC[C@]5(C)CC[C@@]4(C)[C@]3(C)CC[C@@H]12`: the growth in the test with SR leukemia was 20%; in the test with RPMI-8226 leukemia it was 91.1%; in the test on OVCAR-8 ovarian, 99.6%; with OVCAR-5 ovarian, 108%; in the test on OVCAR-4 ovarian it was 105%; with SK-OV-3 ovarian it was 104%. Besides, the growth is 96.4% in the test on IGROV1 ovarian; 104% in the test on OVCAR-3 ovarian; 97.5% in the test on HS 578T breast; 102% with NCI/ADR-RES ovarian; 82% with T-47D breast; 91.7% in the test on BT-549 breast. Moreover, the growth was 101% with MDA-MB-435 melanoma; 102% in the test on SW-620 colon; 90.6% in the test with MCF7 breast; 83.2% in the test with HCT-116 colon; 101% in the test with HCC-2998 colon; 98.7% with KM12 colon.

As to `CN1CCN(CCOc2ccc(-c3cnc4c(-c5ccccc5F)cnn4c3)cc2)CC1`, the growth in the test on SR leukemia was -12.6% (active); in the test with RPMI-8226 leukemia it was -9.99% (active); with OVCAR-8 ovarian it was 40.7%; in the test with OVCAR-5 ovarian, 80.4%; with OVCAR-4 ovarian, 63.6%; in the test with SK-OV-3 ovarian it was 94.2%. Moreover, the growth with IGROV1 ovarian is 57.3%; in the test on OVCAR-3 ovarian, 20.3%; in the test on HS 578T breast it was 76.9%; with NCI/ADR-RES ovarian, 48.8%; with T-47D breast, 23%; in the test on BT-549 breast it was 69.9%. The growth is -29.2% (active) in the test with MDA-MB-435 melanoma; -73.8% (active) with SW-620 colon; 19.2% with MCF7 breast; 3.73% (active) with HCT-116 colon; 22.4% with HCC-2998 colon; 9.44% (active) with KM12 colon.

`c1ccc(CN2C(c3ccccc3)=Nc3ccccc3C2c2c[nH]c3ccccc23)cc1` (centres undefined): the growth in the test on SR leukemia is -17.8% (active); with RPMI-8226 leukemia, 4.99% (active); with OVCAR-8 ovarian, 44.4%; in the test with OVCAR-5 ovarian, 60.7%; in the test on OVCAR-4 ovarian, 27.1%; in the test with SK-OV-3 ovarian it was 71.6%. For the same compound, the growth with IGROV1 ovarian was 19.3%; in the test with OVCAR-3 ovarian it was 57.6%; in the test on HS 578T breast, 52.3%; in the test with NCI/ADR-RES ovarian, 30.2%; with T-47D breast, 27.8%; with BT-549 breast it was 96.3%. The growth was 39.2% in the test on MDA-MB-435 melanoma; 27.1% in the test with SW-620 colon; 23.5% with MCF7 breast; 14.3% in the test on HCT-116 colon; 41.8% with HCC-2998 colon; 56.8% in the test with KM12 colon.
